# Reference: publication PMC5540273 (PLoS ONE, 2017)
# “And” between values parts separate entries of the source, which are not always exact repeats. Identical values can stand only once. Like-named read-outs stand apart in the source and are kept apart here.
# What was measured:
# [1] = tested on: EPHB6; conditions: concentration: 1 μM, replicates: in singlicate, n = 1
# [2] = tested on: ERBB2; conditions: concentration: 1 μM, replicates: in singlicate, n = 1
# [3] = tested on: ERBB3; conditions: concentration: 1 μM, replicates: in singlicate, n = 1
# [4] = tested on: ERBB4; conditions: concentration: 1 μM, replicates: in singlicate, n = 1
# [5] = tested on: T1, ERK1; conditions: concentration: 1 μM, replicates: in singlicate, n = 1
# T1 construct: gene MAPK3
# [6] = tested on: T2, ERK2; conditions: concentration: 1 μM, replicates: in singlicate, n = 1
# T2 construct: gene MAPK1
# [7] = tested on: T3, ERK3; conditions: concentration: 1 μM, replicates: in singlicate, n = 1
# T3 construct: gene MAPK6
# [8] = tested on: T4, ERK4; conditions: concentration: 1 μM, replicates: in singlicate; n = 1
# T4 construct: gene MAPK4
# [9] = tested on: T5, ERK5; conditions: concentration: 1 μM, replicates: in singlicate, n = 1
# T5 construct: gene MAPK7
# [10] = tested on: T6, ERK8; conditions: concentration: 1 μM, replicates: in singlicate, n = 1
# T6 construct: gene MAPK15
# [11] = tested on: ERN1; conditions: concentration: 1 μM, replicates: in singlicate, n = 1
# [12] = tested on: T7, FAK; conditions: concentration: 1 μM, replicates: in singlicate; n = 1
# T7 construct: gene PTK2
# [13] = tested on: FER; conditions: concentration: 1 μM, replicates: in singlicate, n = 1
# [14] = tested on: FES; conditions: concentration: 1 μM, replicates: in singlicate; n = 1
# [15] = tested on: FGFR1; conditions: concentration: 1 μM, replicates: in singlicate, n = 1
# [16] = tested on: FGFR2; conditions: concentration: 1 μM, replicates: in singlicate; n = 1
# [17] = tested on: FGFR3; conditions: concentration: 1 μM, replicates: in singlicate; n = 1
# [18] = tested on: FGFR4; conditions: concentration: 1 μM, replicates: in singlicate; n = 1
# [19] = tested on: FGR; conditions: concentration: 1 μM, replicates: in singlicate, n = 1
# [20] = tested on: FLT1; conditions: concentration: 1 μM, replicates: in singlicate, n = 1
# 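Also: KINOMEscan kinase panel screen.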
compound,measurement,setting,value
COc1ccc(S(=O)(=O)NC2CCN(c3cc(C)nc(Nc4cccc(C#N)c4)n3)CC2)cc1.O=C(O)C(F)(F)F [GSK1653539],%Inh,[1],14%
same,%Inh,[2],0%
same,%Inh,[3],0%
same,%Inh,[4],0%
same,%Inh,[5],0%
same,%Inh,[6],0%
same,%Inh,[7],13%
same,%Inh,[8],0%
same,%Inh,[9],0%
same,%Inh,[10],0%
same,%Inh,[11],4%
same,%Inh,[12],0%
same,%Inh,[13],23%
same,%Inh,[14],12%
same,%Inh,[15],0%
same,%Inh,[16],0%
same,%Inh,[17],21%
same,%Inh,[18],0%
same,%Inh,[19],33%
same,%Inh,[20],12%
COc1ccc(Nc2ncc(C#N)c(Nc3ccccc3C(N)=O)n2)cc1N1CCN(C)CC1.Cl [GSK1558669],%Inh,[1],98.3%
same,%Inh,[2],80%
same,%Inh,[3],96.6%
same,%Inh,[4],88%
same,%Inh,[5],7%
same,%Inh,[6],0%
same,%Inh,[7],100%
same,%Inh,[8],100%
same,%Inh,[9],99.9%
same,%Inh,[10],98.9%
same,%Inh,[11],92%
same,%Inh,[12],100%
same,%Inh,[13],99.5%
same,%Inh,[14],99.3%
same,%Inh,[15],100%
same,%Inh,[16],99.8%
same,%Inh,[17],99.9%
same,%Inh,[18],85%
same,%Inh,[19],96.5%
same,%Inh,[20],100%
Cn1ccc2ncnc(Oc3ccc(NC(=O)Nc4ccncc4)c(Cl)c3)c21,%Inh,[1],0%
same,%Inh,[2],15%
same,%Inh,[3],0%
same,%Inh,[4],0%
same,%Inh,[5],0%
same,%Inh,[6],0%
same,%Inh,[7],5%
same,%Inh,[8],0%
same,%Inh,[9],0%
same,%Inh,[10],1%
same,%Inh,[11],0%
same,%Inh,[12],0%
same,%Inh,[13],0%
same,%Inh,[14],0%
same,%Inh,[15],0%
same,%Inh,[16],0%
same,%Inh,[17],0%
same,%Inh,[18],0%
same,%Inh,[19],5%
same,%Inh,[20],0%
Cl.Cl.Cl.Fc1ccc(-c2ncn(C3CCNCC3)c2-c2ccnc(Nc3ccccc3)n2)cc1 [SB-238039],%Inh,[1]; 1 µM,3% and 0%
same,%Inh,[2]; 1 µM,92% and 79%
same,%Inh,[3]; 1 µM,67% and 7%
same,%Inh,[4]; 1 µM,47% and 46%
same,%Inh,[5]; 1 µM,60% and 11%
same,%Inh,[6]; 1 µM,37% and 26%
same,%Inh,[7]; 1 µM,0% and 18%
same,%Inh,[8],0%
same,%Inh,[9]; 1 µM,46% and 0%
same,%Inh,[10]; 1 µM,0% and 10%
same,%Inh,[11]; 1 µM,19% and 6%
same,%Inh,[12],0%
same,%Inh,[13]; 1 µM,0% and 1%
same,%Inh,[14],0%
same,%Inh,[15]; 1 µM,11% and 0%
same,%Inh,[16],0%
same,%Inh,[17],0%
same,%Inh,[18],0%
same,%Inh,[19]; 1 µM,60% and 41%
same,%Inh,[20]; 1 µM,7% and 25%
